Source: PubChem BioAssay AID1159580 (chemical genetic matrix, 2015)
Where “and” joins values, the source holds several entries; their conditions need not be identical. Equal entries are not always repeated. Out of some 5,500 compounds screened, about 2,000 (36%) were called active. Not shown: some 18% with an inconclusive outcome. Rule as the data show it: active = normalized growth mostly below about 0.91 (no sharp cut-off); inconclusive = no clear call, values can overlap the other calls; inactive = mostly above about 0.92. The list shows a part of the results.

Assay: chemical genetic growth profiling, strain panel (AID 1159580);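 also: tested at 20 µM; growth read once vehicle control cultures reached saturation at 30 °C; 1 = growth at the plate median or of vehicle wells; lower values mean less growth of the strain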
Settings: S. cerevisiae deletion strains, growth OD

Measured: normalized growth

CC(C)[C@@H]1CC[C@@H](C)C[C@H]1O
inactive: locus YAL021C, strain ccr4, stronger effect = lower value 0.968 | locus YAL026C, strain drs2, stronger effect = lower value 0.987 | locus YAL030W, strain snc1, stronger effect = lower value 0.984 | locus YBL061C, strain skt5, stronger effect = lower value 1.01 | locus YBR009C, strain hhf1, stronger effect = lower value 0.998 | locus YBR021W, strain FUR4, stronger effect = lower value 1.03 | locus YBR023C, strain chs3, stronger effect = lower value 1.01 | locus YBR171W, strain sec66, stronger effect = lower value 0.973 | locus YBR229C, strain ROT2, stronger effect = lower value 1.01 | locus YBR231C, strain swc5, stronger effect = lower value 0.988 | locus YBR279W, strain paf1, stronger effect = lower value 0.998 | locus YCL011C, strain gbp2, stronger effect = lower value 0.982 | locus YCL016C, strain dcc1, stronger effect = lower value 0.995 | locus YCL029C, strain bik1, stronger effect = lower value 1.01 | locus YCL061C, strain MRC1, stronger effect = lower value 0.986 | locus YCL069W, strain vba3, stronger effect = lower value 0.973 | locus YCR088W, strain abp1, stronger effect = lower value 0.979 | locus YDL005C, strain med2, stronger effect = lower value 0.98 | locus YDL035C, strain GPR1, stronger effect = lower value 1.02 | locus YDL040C, strain nat1, stronger effect = lower value 0.979 | locus YDL074C, strain BRE1, stronger effect = lower value 0.997 | locus YDL101C, strain DUN1, stronger effect = lower value 1.01 | locus YDL134C, strain PPH21, stronger effect = lower value 1.01 | locus YDL185W, strain tfp1, stronger effect = lower value 1.02 | locus YDL192W, strain arf1, stronger effect = lower value 1.02 | locus YDR001C, strain nth1, stronger effect = lower value 0.978 | locus YDR069C, strain doa4, stronger effect = lower value 0.992 | locus YDR101C, strain arx1, stronger effect = lower value 0.996 | locus YDR137W, strain rgp1, stronger effect = lower value 0.898 | locus YDR150W, strain NUM1, stronger effect = lower value 1.01 | locus YDR159W, strain sac3, stronger effect = lower value 0.964 | locus YDR162C, strain NBP2, stronger effect = lower value 1.02 | locus YDR195W, strain ref2 0.986 | locus YDR297W, strain sur2, stronger effect = lower value 0.984 | locus YDR318W, strain mcm21, stronger effect = lower value 1.02 | locus YDR334W, strain swr1, stronger effect = lower value 0.951 | locus YDR335W, strain msn5, stronger effect = lower value 0.984 | locus YDR388W, stronger effect = lower value 1.01 | locus YDR392W, strain spt3, stronger effect = lower value 0.958 | locus YDR502C, strain sam2, stronger effect = lower value 1.01 | locus YEL003W, strain gim4, stronger effect = lower value 0.989 | locus YEL037C, strain rad23, stronger effect = lower value 0.968 | locus YEL061C, strain CIN8 (second series), stronger effect = lower value 0.963 | locus YEL061C, strain CIN8, stronger effect = lower value 1.01 | locus YER015W, strain faa2, stronger effect = lower value 0.996 | locus YER016W, strain bim1, stronger effect = lower value 0.992 | locus YER110C, stronger effect = lower value 1.03 | locus YER111C, strain swi4, stronger effect = lower value 0.961 | locus YER155C, strain BEM2 (second series), stronger effect = lower value 0.94 | locus YER155C, strain BEM2, stronger effect = lower value 1.01 | locus YER167W, strain BCK2, stronger effect = lower value 1.02 | locus YFR010W, strain ubp6, stronger effect = lower value 0.989 | locus YGL078C, strain dbp3, stronger effect = lower value 1.02 | locus YGL086W, strain mad1, stronger effect = lower value 1.01 | locus YGL167C, strain pmr1, stronger effect = lower value 1 | locus YGL173C, strain kem1, stronger effect = lower value 0.999 | locus YGL227W, strain vid30, stronger effect = lower value 0.981 | locus YGL240W, strain doc1, stronger effect = lower value 0.995 | locus YGL248W, strain PDE1, stronger effect = lower value 0.992 | locus YGL253W, strain hxk2, stronger effect = lower value 0.995 | locus YGR078C, strain PAC10, stronger effect = lower value 0.975 | locus YGR135W, strain pre9, stronger effect = lower value 1.04 | locus YGR229C, strain SMI1, stronger effect = lower value 1.03 | locus YGR252W, strain gcn5, stronger effect = lower value 1.03 | locus YHR013C, strain ard1, stronger effect = lower value 1.03 | locus YHR027C, strain rpn1, stronger effect = lower value 0.996 | locus YHR030C, strain SLT2, stronger effect = lower value 1.01 and 0.979 | locus YHR079C, strain IRE1 (second series), stronger effect = lower value 1.01 | locus YHR079C, strain IRE1, stronger effect = lower value 0.991 | locus YHR094C, strain hxt1, stronger effect = lower value 1.02 | locus YHR129C, strain ARP1, stronger effect = lower value 1.01 | locus YHR142W, strain chs7, stronger effect = lower value 0.988 | locus YHR200W, strain rpn10, stronger effect = lower value 1.02 | locus YIL066C, strain RNR3, stronger effect = lower value 0.994 | locus YIL073C, strain SPO22, stronger effect = lower value 1.09 | locus YIL125W, strain kgd1, stronger effect = lower value 1.01 | locus YIR030C, strain dcg1, stronger effect = lower value 1.01 | locus YJL092W, strain hpr5, stronger effect = lower value 0.977 | locus YJL095W, strain BCK1 (second series), stronger effect = lower value 0.986 | locus YJL095W, strain BCK1, stronger effect = lower value 0.972 and 0.985 | locus YJL115W, strain asf1, stronger effect = lower value 0.981 | locus YJL129C, strain trk1, stronger effect = lower value 0.937 | locus YJL134W, strain LCB3, stronger effect = lower value 1.01 | locus YJL154C, strain vps35, stronger effect = lower value 0.972 | locus YJL164C, strain tpk1, stronger effect = lower value 0.998 | locus YJL166W, strain qcr8, stronger effect = lower value 0.986 | locus YJL168C, strain set2, stronger effect = lower value 1.01 | locus YJL187C, strain SWE1 (second series), stronger effect = lower value 0.984 | locus YJL187C, strain SWE1, stronger effect = lower value 0.99 | locus YJR043C, strain POL32, stronger effect = lower value 1.02
